WNV protease inh: inhibitors of WNV NS2B-NS3 protease, primary screen, biochemical, fluorogenic substrate | hit rate 0.18% among 65,000 | fluorogenic substrate Ex360/Em465; active compounds read low | z-score (test concentration not listed) | AID 577, 2007 | Genome polyprotein (West Nile virus), P06935; in the data active = z-score below about -3
Abs 340nm: compound light absorbance at 340 nm, profiling panel, artefact control, biochemical, MLSMR library, data from PS, PMK, MK assays. compound absorbance at 340 nm, fold over control. fold change at 10 µM. 65,000 tested, under 10 active. AID 708, 2007;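 active = at 10 µM dose, initial 340 nm absorbance at least 2 fold that of control wells; inactive = change under 2 fold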;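 note: initial absorbance extrapolated from kinetic A340 decline of NADH oxidation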
M1 agonist: M1 muscarinic receptor agonists, primary screen, CHO-M1 cells, Fluo-4 calcium, agonist mode; Muscarinic acetylcholine receptor M1; Fluo-4 calcium fluorescence; active compounds read high; B-score at 10 µM; hit rate 3% among 64,000;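 active = fluorescence rise, raw or as B-score row- and column-corrected plate score, outside the 99.7% band of its plate's samples, either direction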
BAP1 block: inhibitors of BAP1 deubiquitinase, primary screen, biochemical, Ub-AMC fluorescence, kinetic | recombinant BAP1, Ub-AMC hydrolysis fluorescence kinetic; active compounds read low | calls only at 20 µM | hit rate 0.48% among 72,000 | Ubiquitin carboxyl-terminal hydrolase BAP1 (Homo sapiens), Q92560;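 active = activity remaining at or below 50% of control, provided the compound also passes the data quality filters; inactive = the rest, including low values that fail the filters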;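 note: 100% = DMSO wells rate and 0% = substrate alone blank rate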
Target sequence (Q92560 whole entry, looked up): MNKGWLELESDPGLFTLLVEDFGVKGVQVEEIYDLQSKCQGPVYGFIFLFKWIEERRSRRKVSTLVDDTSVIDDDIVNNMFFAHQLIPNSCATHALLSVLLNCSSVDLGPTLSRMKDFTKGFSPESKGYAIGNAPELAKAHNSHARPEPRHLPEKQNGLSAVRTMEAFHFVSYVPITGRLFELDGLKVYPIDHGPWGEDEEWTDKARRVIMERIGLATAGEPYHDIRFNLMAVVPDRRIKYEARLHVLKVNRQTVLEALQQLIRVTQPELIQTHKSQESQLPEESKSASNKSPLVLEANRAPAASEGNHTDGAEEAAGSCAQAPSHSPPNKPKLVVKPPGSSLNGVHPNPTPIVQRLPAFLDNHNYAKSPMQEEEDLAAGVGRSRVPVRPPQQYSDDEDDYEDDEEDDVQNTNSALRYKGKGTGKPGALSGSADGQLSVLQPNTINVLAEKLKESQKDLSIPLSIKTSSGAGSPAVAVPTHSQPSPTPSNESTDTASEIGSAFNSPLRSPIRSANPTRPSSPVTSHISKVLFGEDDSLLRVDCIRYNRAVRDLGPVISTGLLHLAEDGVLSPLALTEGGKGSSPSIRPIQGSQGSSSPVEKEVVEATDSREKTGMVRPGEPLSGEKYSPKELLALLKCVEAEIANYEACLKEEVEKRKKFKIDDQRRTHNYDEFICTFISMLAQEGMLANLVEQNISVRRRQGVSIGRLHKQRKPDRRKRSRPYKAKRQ
M1 antagonist: antagonists of rat M1 muscarinic receptor; CHO-M1 cells, Fluo-4 calcium, ACh EC80 antagonist mode; active compounds read low; B-score at 10 µM; hit rate 3.4% among 64,000;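 active = calcium fluorescence response, raw or row-and-column corrected B-score, differing from the plate sample mean either way at a set confidence level, mostly lower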
Autofluor 339: intrinsic fluorescence of library compounds, ex339/em460 – biochemical, MLSMR library, data from DPM-DC assay, artefact control, profiling panel; compound autofluorescence, ex339/em460 nm, NADH buffer; active compounds read high; 1 = no-compound wells, NADH background; fluorescence fold increase at 10 µM; hit rate 5.5% among 65,000; AID 709, 2007;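 active = at 10 µM, mean starting fluorescence two-fold or more over control wells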;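 note: signal is the first read of a kinetic run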
* = called active by the depositor; i = inactive; / = no result shown. Compounds with a hit are over-represented: about 9.7% of the library has one in this group of screens.

SMILES	WNV protease inh	Abs 340nm	M1 agonist	BAP1 block	M1 antagonist	Autofluor 339
Cc1cc2n(n1)C(c1ccsc1)Nc1ccccc1-2 (stereo not given)	0.27	1.04	0.35	/	-0.678	2.35*
CCCN1C(=O)c2ccccc2NC1c1ccc(OC)cc1O (stereo not given)	2.18	1	-0.913	/	-1.34	5.02*
Cc1oc2c(CN3CCOCC3)c(O)ccc2c(=O)c1-c1ccc(Br)cc1	0.22	0.99	0.0141	/	0.0929	3.07*
NC(=O)NC1CCCc2c1[nH]c1ccc(Cl)cc21 (stereo not given)	-3.01*	1.02	-0.705	i	0.276	1.08
CCOC(=O)C1CCN(C(=O)Nc2ccc3nc(C)c(C)nc3c2)CC1	2.46	1.01	0.341	/	0.688	2.92*
Cc1cc(OC(=O)c2ccccc2)n(CCC#N)n1	-11.4*	0.98	-1.62	i	-0.0542	1.06
COc1ccc(C2=CC(c3ccc(F)cc3)n3nnnc3N2)cc1 (stereo not given)	-1	1.07	0.532	i	0.221	1.06
COc1ccccc1OCCn1cc(C(=O)c2ccco2)c2ccccc21	-0.4	1.07	4.58*	/	-0.458	1.07
O=C(CC(c1ccc(F)cc1)c1ccco1)N1CCOCC1 (stereo not given)	-0.63	1.06	-0.744	i	0	1.12
O=C(O)c1ccc(-n2c(C=Cc3cccc([N+](=O)[O-])c3)nc3ccccc3c2=O)cc1	/	/	/	i	/	/
c1ccc(-c2nnc(Cn3c4ccccc4c4nc5ccccc5nc43)o2)cc1	0.86	1.12	0	/	0	3.6*
O=C(Nc1nnc(CCc2ccccc2)s1)c1cccc(Br)c1	/	/	/	i	/	/
COc1cc(=O)n(C)c2cc(N(C)C)ccc12	1.37	1.1	1.75	/	1.23	4*
CC(=O)c1ccc(-c2nc3ccccc3n2C)o1	8.27	1.08	0.809	/	0.422	2.96*
COC(=O)c1ccc(C(C(=O)NCc2ccccc2)N(Cc2ccco2)C(=O)c2cnccn2)cc1 (stereo not given)	0.06	1.02	0.809	i	-0.0277	1.07
CCOCCCn1c(=NC(C)=O)c(C(=O)OCC)cc2c(=O)n3ccccc3nc21	3.68	1.02	-0.532	i	0.16	2.92*
CCSC1(SCC)N=C(N)C2(C#N)C(c3ccccc3)NC(C)=C(C)C12C#N (stereo not given)	-1.26	1	0.249	i	0.7	1.07
CC(=O)Nc1nc2n(n1)C(c1ccc(Cl)cc1)C=C(C)N2 (stereo not given)	1.2	1.04	1.06	/	1.95*	4.93*
COc1ccc(-c2noc(CN3CCN(c4ccccc4)CC3)n2)cc1	-0.72	1.05	-1	i	0.555	1.08
CC1(C)CC(=O)C2=C(C1)OC1=C(C(=O)CC(C)(C)C1)C2c1ccc(O)cc1O	1.2	1.03	158*	i	-0.0248	1.12
Cc1coc2cc3oc(=O)c4c(c3cc12)CCC4	-0.44	1.02	-0.66	/	-0.147	2.75*
Cc1ccc2[nH]c(=O)c(-c3noc(C(C)C)n3)cc2c1	-0.11	1.08	0.351	i	0.00814	2.21*
CCOc1ccc2nc(NC(=O)c3ccc(Cl)s3)sc2c1	/	/	/	i	/	/
CCOC(=O)COc1ccc2nsnc2c1	-0.38	1.06	-0.264	i	-0.0439	1.69
CCc1cc2c(=O)c(-c3nc4ccccc4n3C)coc2c(CN2CCOCC2)c1O	-0.17	1.17	0.154	i	-0.627	1.32
SMILES	WNV protease inh	Abs 340nm	M1 agonist	BAP1 block	M1 antagonist	Autofluor 339
CCOC(=O)C1CCN(C(=O)COc2ccc(Cl)cc2Cl)CC1	-0.35	0.97	-0.0748	i	-0.142	1.01
COCCNc1cccc2c1C(=O)c1ccccc1C2=O	/	/	/	i	/	/
Cc1ccccc1-n1nnnc1SC1CCOC1=O (stereo not given)	1.92	0.98	-0.973	i	-0.00526	1.06
COc1cccc2c3c(c(C)nc12)CC(C)O3 (stereo not given)	-1.51	1	0.0486	i	0.0255	3.67*
CCOc1ccc2[nH]c(=O)c(CN(CCO)C(=O)c3ccc(Br)cc3)cc2c1	-0.53	1.09	-0.269	i	-0.524	2.65*
N#Cc1nc(-c2ccco2)oc1N1CCN(C(c2ccccc2)c2ccccc2)CC1	-1.22	1.05	0.76	/	-0.0517	1.91
CCOC(=O)c1nn(-c2ccc3c(c2)CCN3C(C)=O)cc1O	-1.07	1.13	-0.244	/	0	2.2*
CC(C)Oc1cc2oc(=O)c3c(c2cc1Cl)CCC3	-0.29	1.05	0.811	i	0.00996	2.31*
Cc1cccc(CNC(=O)c2ccccc2N)c1	-0.42	1.08	1.27	i	-0.491	3.62*
CCN1CCN(c2cc(C)c3cc(NC(=O)Cc4ccc(OC)c(OC)c4)ccc3n2)CC1	0.46	1.1	1.97	i	2.08	2.1*
Cc1ccc2nc(N3CCN(C)CC3)c(C#N)cc2c1	1.39	0.99	0.0345	i	0.242	1.74
CCOC(=O)COc1ccc2c(c1)C(=O)CC1(CCN(C(C)=O)CC1)O2	1.26	1.03	-0.251	/	0.0653	4.8*
Cc1ccc(CNC(=O)c2cc3c(=O)n4cccc(C)c4nc3n(CC3CCCO3)c2=N)cc1 (stereo not given)	0.53	1.02	1.47	/	-1.05	3.95*
COC(=O)c1nc(-c2ccc(C)cc2)oc1N(C)C	-0.32	1.06	2.32	/	0.806	4.95*
COc1cc(OC)cc(C(=O)NCc2n[nH]c(=S)n2-c2ccc(Br)cc2)c1	/	/	/	i	/	/
COc1ccc2[nH]c(=O)c(CN(C(=O)C3CCCO3)c3cccc(C)c3)cc2c1 (stereo not given)	-0.27	1.07	-1.1	/	0.816	2.35*
O=C(CN1CCC2(CC1)OCCO2)c1ccc2cc[nH]c2c1	-1.78	1.1	-0.632	i	0.55	3.23*
O=C1c2ccc(Oc3cccc([N+](=O)[O-])c3)cc2C(=O)N1c1ccc(O)cc1	/	/	/	i	/	/
Cc1cc(C)cc(-n2nc3c(c2NC(=O)c2ccc(S(=O)(=O)N4CCCC4)cc2)CSC3)c1	/	/	/	i	/	/
COC(=O)c1ccc(C(=O)OC)c(NC(=O)c2cnc3n(c2=O)CCS3)c1	0.47	1.13	2.19	/	-1.09	2.41*
Nc1c(C(=O)NCCN2CCOCC2)c2nc3ccccc3nc2n1CCc1ccccc1	0.19	1	0.596	/	0.171	3.87*
CC(C)CCn1c(CO)nc2ccccc21	/	/	/	i	/	/
CN(C)CCSc1nc2ccccc2n1Cc1ccccc1	/	/	/	i	/	/
CCn1c(SCC(C)=O)nc2c1c(=O)[nH]c(=O)n2C	/	/	/	i	/	/
O=C(C(Sc1ccccc1)c1ccccc1)N1CCCCCC1 (stereo not given)	/	/	/	i	/	/
Cc1cccc(S(=O)(=O)c2c(N)n(Cc3ccco3)c3nc4ccccc4nc23)c1	0.74	1.07	0.0376	i	1.07	3.85*
COc1ccc(CCn2c(=N)c(C(=O)N3CCN(C)CC3)cc3c(=O)n4ccccc4nc32)cc1	0.15	1.09	-0.559	/	-1.03	1.6

Compound activity: PubChem BioAssay, several laboratories
